Screening results from PubChem.
Only a selection was taken, and hits are over-represented in it overall.
Sm TGR inh: inhibitors of Schistosoma mansoni thioredoxin glutathione reductase; Q962Y6; purified TGR, DTNB reduction, TNB absorbance 405 nm; Potency, µM (highest dose often 114 µM), for inactives: at the highest dose activity change, negative = inhibition, actives largely listed as inhibitors; actives 3% (n = 360,000); also: potency is read from the fitted curve at half-maximal effect; % is scaled to controls: 0 for no effect and ±100 for the full control effect; nearly all actives have a fitted effect of over 60% in size
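Kinetic colorimetric format: TGR-catalysed, NADPH-driven DTNB reduction monitored via TNB absorbance. Enzyme dispensed at 20 nM; compound exposure 15 min at room temperature before reaction start.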
FBPA Giardia inh: Giardia lamblia aldolase inhibition | A8B2U2 | purified Giardia FBPA | Potency, µM (titrated, usually from 59.6 µM), inactives show at the highest dose activity, negative = inhibition, most hits filed as inhibitors | actives 0.71% (n = 290,000); also: potency is read from the fitted curve at half-maximal effect; % is scaled to controls: 0 for no effect and ±100 for the full control effect; nearly all actives have a fitted effect of over 55% in size
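40 nM FBPA preincubated 10 min at RT with compound (up to 57.5 uM final), then substrate plus GAPDH/TPI/NAD/arsenate coupling and diaphorase/resazurin added. Fluorescence read after 20 min at RT, 525/598 nm.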
Tb PYK inh: blocks Trypanosoma brucei pyruvate kinase; Potency, µM (series often up to 76.8 µM), without a hit: top-dose activity, negative = inhibition, usual class: inhibitors; Q57TT1; actives 0.12% (n = 410,000); TbPYK enzyme, Kinase-Glo Plus ATP luminescence, 45 min; also: potency is read from the fitted curve at half-maximal effect; % is scaled to controls: 0 for no effect and ±100 for the full control effect; nearly all actives have a fitted effect of over 50% in size
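Quantitative HTS: titrated library compounds versus trypanosomal pyruvate kinase in TEA buffer (pH 7.2) containing KCl, MgCl2, BSA and Tween-20. Reactions were initiated with ADP, 130 uM final. Kinase-Glo Plus luminescence was read after 45 min at RT.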
LmPK inhibitor: inhibitors of Leishmania mexicana pyruvate kinase; Q27686; purified LmPK, Kinase-Glo ATP luminescence, 1 h; Potency, µM (highest dose often 57.5 µM), without a hit: at the highest dose activity change, negative = inhibition, hits mostly inhibitors; actives 0.37% (n = 290,000); also: potency is read from the fitted curve at half-maximal effect; % is scaled to controls: 0 for no effect and ±100 for the full control effect
Target sequence (Q27686 whole entry, looked up): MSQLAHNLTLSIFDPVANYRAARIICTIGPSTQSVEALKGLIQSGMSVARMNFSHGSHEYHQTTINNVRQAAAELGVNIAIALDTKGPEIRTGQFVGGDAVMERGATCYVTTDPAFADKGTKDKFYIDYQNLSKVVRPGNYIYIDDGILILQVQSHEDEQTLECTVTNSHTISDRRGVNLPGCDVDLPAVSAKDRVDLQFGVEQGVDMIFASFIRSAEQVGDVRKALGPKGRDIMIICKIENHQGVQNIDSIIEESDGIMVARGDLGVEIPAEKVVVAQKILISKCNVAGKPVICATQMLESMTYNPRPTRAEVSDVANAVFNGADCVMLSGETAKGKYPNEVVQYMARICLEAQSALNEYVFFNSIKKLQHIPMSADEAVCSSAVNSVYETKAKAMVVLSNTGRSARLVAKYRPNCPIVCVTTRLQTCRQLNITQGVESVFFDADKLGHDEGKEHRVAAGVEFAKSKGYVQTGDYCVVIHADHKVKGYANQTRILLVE
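Screened at intermediate enzyme activity to detect both inhibitors and activators: LmPK at 0.1 nM, with a 0.5 nM enzyme column as activation reference. PEP 0.5 mM, ADP 0.1 mM; ATP detected by luminescence after 1 h.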
Shiga toxin inh: blocks Shiga toxin action in Vero cells; Vero cells, Shiga toxin protein synthesis inhibition reporter; inhibition, % at 38.7 µM; actives 9.2% (n = 290,000); in the data active = inhibition mostly above about 28%, no sharp cut-off; inactive = mostly below about 43%; also: 0% is about no effect
Cycloheximide cs: affects cycloheximide protein synthesis inhibition readout, counter-screen; cell reporter, cycloheximide protein synthesis inhibition counterscreen; max response, %; actives 12% (n = 300,000); in the data active = max response mostly above about 13%, no sharp cut-off; inactive = mostly below about 14%; also: read at 38.3 µM for the half of the compounds with a filed dose; 0% is about no effect
Starred values were filed as active, the others as inactive; ? = inconclusive; / = no result given; [ ] = remark or other dose. Unless noted, calls follow the shape of the dose curve; as a rule, active = well fitted curve in the direction sought with a large enough effect; inconclusive = small, poorly fitted or top-dose-only effect, or another doubt; inactive = no such curve, though single readings can be large; an effect the other way counts as inactive or inconclusive.

SMILES	Sm TGR inh	FBPA Giardia inh	Tb PYK inh	LmPK inhibitor	Shiga toxin inh	Cycloheximide cs
CCOC(=O)c1cnn(-c2ccc(C(=O)Nc3cc(OC)c(OC)c(OC)c3)cc2)c1N	-6.1%	/	-2.4%	/	/	/
Cc1nc2c(sc3nc4c(cc32)COC(C)(C)C4)c(=O)n1CC(=O)NCc1ccco1	39.8µM*	-0.6%	0.1%	-4.7%	39.1*	24.2*
ClCc1csc(N/N=C/c2cccs2)n1	1.0%	-28.8%	/	-14.6%	39.0*	17.5*
COc1ccc(N2C(=O)CC(Nc3ccc(C(=O)O)cc3)C2=O)cc1OC (stereo not drawn)	22.4µM*	2.9%	0.2%	3.2%	11.4	-2.4
O=C(NNc1cc(Br)c(O)c(Br)c1)c1ccccc1	17.8µM*	?	-16.3%	?	-8.2	5.8
CC(C)(C)c1ccc(C(=O)O/N=C(\N)c2ccccn2)cc1	-4.5%	4.3%	-8.1%	-15.7%	-6.0	-3.8
COCc1nc2oc3ccccc3c(=O)c2cc1C(=O)OC	-10.4%	-1.9%	1.1%	-21.8%	45.7*	12.0*
COc1ccc(Cc2nc(-c3ccc(Cl)cc3)no2)cc1	16.8%	-0.7%	3.1%	-9.1%	49.2*	21.2*
Cc1ccc(C)c(NC(=O)C2CCCN2S(=O)(=O)c2ccc3c(c2)CCCC(=O)N3)c1 (stereo not drawn)	-14.0%	/	1.7%	/	/	/
O=C1CC(N2CCN(Cc3ccccc3)CC2)C(=O)N1c1ccc2c(c1)OCCO2 (stereo not drawn)	56.2µM*	-6.4%	3.1%	-11.3%	42.8*	20.7*
COc1cccc(-c2noc(C3CCCN(C(=O)c4ccc(F)cc4F)C3)n2)c1 (stereo not drawn)	-11.0%	-5.2%	2.5%	-1.2%	30.9	1.2
CC(C)CC1(C)NC(=O)N(CC(=O)NC(=O)Nc2ccc3c(c2)OCCO3)C1=O (stereo not drawn)	-4.2%	-15.1%	-2.0%	6.7%	48.4*	57.6*
Cn1nc(-c2ccccc2)cc1NC(=O)c1ccccc1	2.7%	3.4%	-1.7%	2.5%	18.9	11.6*
CN(C)/C=C1\SC(=S)N(c2ccc(F)cc2)C1=O	-6.1%	5.1%	-1.8%	-3.3%	31.7	33.3*
Cc1ccc2[nH]c3c(c2c1)CN(C(=O)CN1CCCc2ccccc21)CC3	31.6µM*	1.6%	2.9%	-2.8%	68.9*	19.4*
COCc1cc(C)nc2sc(C(=O)Nc3ccccc3O)c(N)c12	-3.9%	/	20.3%	/	/	/
COc1cccc(C(=O)NCC(c2ccc(N(C)C)cc2)N2CCc3ccccc32)c1OC (stereo not drawn)	42.1%	/	-10.0%	/	/	/
CC(C)CC(=O)Nc1ccc(Nc2ccccc2)cc1	-3.2%	-5.6%	-11.0%	8.1%	36.3*	31.4
Cc1ccc(C(=O)NCC(c2ccc3c(c2)OCO3)N2CCOCC2)cc1 (stereo not drawn)	7.4%	/	-5.7%	/	/	/
Cc1ccc(C(=O)C2=C(O)C(=O)N(Cc3ccco3)C2c2cccc(Br)c2)o1 (stereo not drawn)	11.2µM*	-8.7%	-3.7%	3.5%	21.3	6.1
O=C(NCC1CCCO1)c1csc2c1CCCCC2 (stereo not drawn)	10.7%	-1.1%	0.0%	-2.6%	7.2	10.8
CCOc1ccc(C(=O)Nc2ccc3nc(N4CCN(CC)CC4)cc(C)c3c2)cc1	2.2%	2.7%	-1.6%	5.1%	-17.5	-8.1
COC(=O)c1ccc([C@@H]2Nc3c(OC)ccc(C)c3[C@@H]3C=CC[C@@H]32)cc1	3.16µM*	/	-10.8%	/	/	/
Cc1ccccc1Cn1c(SCc2ccc(C(=O)NCCc3ccccc3)cc2)nc2ccncc21	-0.4%	/	-6.9%	/	/	/
C/C(=N/NC(=O)COc1ccc(C(C)(C)C)cc1)c1ccc(N2CCOCC2)cc1	/	/	-0.2%	/	/	/
SMILES	Sm TGR inh	FBPA Giardia inh	Tb PYK inh	LmPK inhibitor	Shiga toxin inh	Cycloheximide cs
O=C(O)c1ccc(/C=N/Nc2nnnn2-c2ccccc2)cc1	-1.3%	-10.1%	0.9%	-1.6%	2.1	-2.2
CCOc1ccc(C(=O)N2CCC(c3ccncc3)CC2)cc1	-0.6%	/	-4.6%	/	/	/
CN(CC(=O)NCCc1ccc(Cl)cc1)S(=O)(=O)c1cccs1	4.3%	-1.3%	0.9%	1.3%	34.2*	21.5*
O=C(CCC(=O)N1CC2CCCN2c2ccccc21)NCc1ccccc1F (stereo not drawn)	4.3%	/	-1.7%	/	/	/
O=C(N/N=C/c1ccc(Br)cc1)c1cc[n+]([O-])cc1	3.1%	1.6%	-19.0%	-0.2%	-3.1	-0.3
CCCCNc1nc(N)nc(-c2cc(Cl)ccc2O)n1	-2.0%	1.2%	-8.7%	1.1%	79.0*	73.9*
Cc1ccccc1-c1noc(-c2ccc(NCc3ccco3)c([N+](=O)[O-])c2)n1	-2.4%	/	-2.7%	/	/	/
CC(=O)Nc1ccc(NC(=O)C2CCN(S(=O)(=O)c3ccc4c(c3)CCCC(=O)N4)CC2)cc1	4.5%	/	-0.9%	/	/	/
CCOC(=O)CSc1nc2cc(C)cc(C)c2cc1C#N	-26.7%	8.7%	-3.8%	0.0%	25.0	13.9*
COc1ccc(-c2cc(C(F)F)n3ncc(C(=O)n4ccnc4C)c3n2)cc1	89.1µM*	2.3%	-5.1%	1.7%	-11.7	-2.4
Cc1cccc(NC(=O)N2CCCC(CNC(=O)c3ccccc3Cl)C2)c1C (stereo not drawn)	0.5%	3.0%	1.3%	4.9%	23.0	7.4
Cc1cc(C(=O)NC(C)C2CCCO2)cs1 (stereo not drawn)	1.2%	-0.2%	0.0%	-2.1%	32.8	-4.3
C/C(=N\NC(=O)c1ccc(N(C)C)cc1)c1ccc(C)cc1C	-18.8%	3.2%	2.1%	-3.2%	24.5*	21.2
O=C(O)CCC1OC(=O)C(O)=C1c1ccccc1 (stereo not drawn)	?	4.2%	10.9%	0.9%	-3.1	-1.6
N=c1nc(N)nc2n1NC(c1ccc(F)cc1)=CS2	6.2%	4.2%	-25.2%	-1.2%	47.5	19.7*
O=C1c2cccc3c2[C@@H](CCC3)CN1[C@@H]1CN2CCC1CC2	/	/	1.1%	/	/	/
Clc1ccccc1-c1nnc(-c2cccs2)o1	67.0%	5.6%	-1.3%	3.5%	89.2*	40.7*
C=CCSc1nnc2c(n1)OC=Nc1ccccc1-2	?	-16.4%	-3.3%	25.1µM*	21.8	12.5
CCN1CC(O)=C(c2nc3ccccc3s2)C1=N	-3.9%	-4.2%	-5.5%	-2.6%	27.2	24.0*
Cc1ccn2c(C(=O)CSc3ccccc3)c(C)nc2c1	12.9%	-1.1%	-2.1%	0.3%	11.4	-1.1
Cc1ccccc1Nc1nc(N)c(C(=O)c2ccccc2Cl)s1	-13.1%	/	-5.6%	/	/	/
